Assay outcomes from PubChem.
The list is not random: actives were taken first. Their share in the collection is about 11%.
JMJD2A Tudor inh – inhibitors of human JMJD2A Tudor domain. O75164. AlphaScreen JMJD2A-Tudor / H3K4me3 peptide binding. Potency, µM (doses to about 114 µM), inactives show at the highest dose activity change, negative = inhibition, hits mostly inhibitors. 4.4% of 390,000 active. AID 504339; note: % is set by controls: 0 for no effect and ±100 for the full control effect; nearly all actives have a fitted effect of over 50% in size
HP1b chromo inh – blocks HP1-beta chromodomain binding to methylated histone tails; P83916; AlphaScreen HP1-beta / biotin-H3K9me3 peptide binding; Potency, µM (series often up to 114 µM), without a hit: at the highest dose activity change, negative = inhibition, most hits filed as inhibitors; 0.56% of 390,000 active; AID 540317; note: nearly all actives have a fitted effect of over 70% in size
Target sequence (P83916 whole entry, looked up): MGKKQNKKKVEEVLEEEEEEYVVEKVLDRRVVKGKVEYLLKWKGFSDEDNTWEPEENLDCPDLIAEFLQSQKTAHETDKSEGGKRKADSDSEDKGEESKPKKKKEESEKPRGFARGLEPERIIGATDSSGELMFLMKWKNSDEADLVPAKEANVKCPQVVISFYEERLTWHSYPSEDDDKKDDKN
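Compound inhibition of the preformed complex between 50 nM HP1-beta and 50 nM biotinylated H3K9me3 peptide was read by AlphaScreen. Buffer was PBS pH 7.4 with 0.01% Tween-20. Incubations ran 30 min at room temperature, with 10 ug/mL donor/acceptor beads.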
G9a inh – blocks human histone lysine methyltransferase G9a; Q96KQ7; G9a H3K9 monomethylation, AlphaScreen, 2 h; Potency, µM (titrated, usually from 102 µM), for the others: at the top dose activity, negative = inhibition, hits mostly inhibitors; 8.8% of 350,000 active; AID 504332; note: % is set by controls: 0 for no effect and ±100 for the full control effect; nearly all actives have a fitted effect of over 75% in size
Target sequence (Q96KQ7 913-1193 limits assumed): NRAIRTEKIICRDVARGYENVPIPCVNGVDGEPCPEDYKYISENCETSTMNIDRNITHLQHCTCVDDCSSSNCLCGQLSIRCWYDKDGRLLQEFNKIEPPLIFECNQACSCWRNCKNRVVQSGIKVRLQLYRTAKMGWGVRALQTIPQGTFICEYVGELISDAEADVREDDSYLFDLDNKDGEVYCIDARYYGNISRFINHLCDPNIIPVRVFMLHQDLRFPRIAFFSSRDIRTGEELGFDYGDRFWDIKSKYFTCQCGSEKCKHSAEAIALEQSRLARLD
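Readings reflect AlphaScreen signal from monomethyl-H3K9 antibody detection. HMT at 20 nM; substrate b-H3K9 500 nM; cofactor SAM 20 uM; 2 h RT reaction; compounds tested as titrations in qHTS with 15 min preincubation.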
BAZ2B inh – inhibitors of human BAZ2B bromodomain. Potency, µM (titrated, usually from 114 µM), without a hit: at the top dose activity change, negative = inhibition, most hits filed as inhibitors. 4.4% of 360,000 active. AlphaScreen BAZ2B-H3K14Ac peptide displacement. AID 504333. Q9UIF8; note: % is set by controls: 0 for no effect and ±100 for the full control effect; nearly all actives have a fitted effect of over 60% in size
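Inhibition is scored as reduced AlphaScreen emission. The BAZ2B/b-H3(5-23)K14Ac complex (50 nM each) in PBS pH 7.4, 0.01% Tween-20 meets compound (up to 110 uM) for 30 min at RT before bead addition.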
L3MBTL1 block – L3MBTL1 (human) inhibition; Q9Y468; AlphaScreen L3MBTL1–H3K9me1 peptide binding; Potency, µM (highest dose often 57.1 µM), inactives show at the top dose activity, negative = inhibition, actives largely listed as inhibitors; 0.66% of 230,000 active; note: % is set by controls: 0 for no effect and ±100 for the full control effect; nearly all actives have a fitted effect of over 60% in size
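First, the protein-peptide complex forms for 30 min at room temperature (L3MBTL1 50 nM, biotinylated H3K9me1 peptide 75 nM). Next, compounds are pin-transferred and incubated 30 min. Finally, AlphaScreen beads are added and read after 30 min.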
Numbers without * were called inactive; u = inconclusive; x = no result given; [ ] = dose if it differs, or a comment. Calls come from the whole dose curve; as a rule, active = well fitted inhibition curve with a large enough effect; inconclusive = small, poorly fitted or top-dose-only effect; inactive = no such curve, though single readings can be large or run the other way. Potency is the fitted concentration of half-maximal effect.

SMILES | JMJD2A Tudor inh | HP1b chromo inh | G9a inh | BAZ2B inh | L3MBTL1 block
COc1ccc(Cl)cc1NC(=O)CN(c1cccc(C)c1C)S(C)(=O)=O | -11% | 50% | -18%[59 µM] | -1% | x
CC(=O)/C=C1\C(=O)N(C)c2ccccc21 | x | x | 8.9µM* | x | x
COc1cccc(CNC(=O)CCNC(=O)N2CCn3c2nc2ccccc23)c1 | -22% | 47% | u | -11% | x
C/C(=N\Nc1nc2ccccc2[nH]1)c1ccc2c(c1)OCO2 | 40µM* | u | u | u | x
CCc1c(C(C)S(=O)(=O)c2ccc(C)cc2)[nH]c(=O)n1-c1ccc(C)cc1 (configuration not stated) | -29% | 24% | 8.9µM* | -21% | x
CC(C)Oc1ccc(CNC(=O)CN2C(=O)c3cccnc3Oc3ccc(Cl)cc32)cc1 | -23% | 29% | -29%[59 µM] | -5% | x
Cc1ccc(N=C2NC(=O)/C(=C/C=C/c3ccco3)S2)cc1 | 35µM* | u | 11µM* | 16µM* | u
CCn1c2ccccc2c2cc(CN3CCN(Cc4cc(OC)ccc4O)CC3)ccc21 | 1µM* | u | 10µM* | 20µM* | -28%
Cc1ccc(CC(=O)NCCc2ccc(S(N)(=O)=O)cc2)cc1 | -1% | 13% | -10%[59 µM] | -3% | 3%
Cc1ccc(-c2cc(C(F)(F)F)n3nc(C(=O)Nc4ccc(Cl)c(C(F)(F)F)c4)cc3n2)cc1 | -10% | 7% | 5%[59 µM] | -19% | x
CSc1ccccc1NC(=O)CN(C)CC(=O)Nc1ccccc1N1CCOCC1 | -15% | 25% | 87%[59 µM] | -2% | x
Cc1ccc(C(=O)NNC2=Nc3cccc4cccc2c34)cc1 | -21% | 28% | 17% | 4% | -17%
COc1ccc2ccccc2c1CNCCCN1CCOCC1 | -7% | 46% | -14% | -19% | 4%
CCN1CCCC1CNc1ncnc2c1[nH]c1ccc(Cl)cc12 (configuration not stated) | -20% | 15% | 50µM* | -1% | -6%
Cc1ccc(-c2nc3cc(C(C)C)ccc3o2)cc1NC(=O)c1cccs1 | 0% | 30% | -2%[59 µM] | -16% | x
COc1ccccc1NC(=O)C1=C(C)Nc2nnnn2C1c1ccc(C(F)(F)F)cc1 (configuration not stated) | -9% | 23% | -18%[59 µM] | -9% | x
Cc1cccc(NC(=O)CNC(=O)CN2C(=O)NC3(CCc4ccccc43)C2=O)c1C (configuration not stated) | -6% | 19% | 45µM* | 4% | 1%
CCOC(=O)c1ccc(NC(=O)CN(c2ccc(C)cc2)S(=O)(=O)c2ccc(OC)cc2)cc1 | -29% | 40% | -3%[59 µM] | -5% | x
COc1ccc(CCNC(=O)Cc2c(C)c3cc4c(C)coc4c(C)c3oc2=O)cc1 | -12% | 27% | -31%[59 µM] | 0% | x
Cc1ccccc1CN1CCN(C(=O)c2cccc3ccccc23)CC1 | 25µM* | u | 20µM* | 56µM* | -1%
CC(=O)C1=C(O)C(=O)N(c2ccc(Br)cc2)C1c1ccccc1[N+](=O)[O-] (configuration not stated) | -30% | -12% | 40µM* | -4% | 5%
Cc1cc(C)n2nc(SCc3cccc(S(=O)(=O)N(C)C)c3)nc2n1 | 0% | 38% | 45µM* | -13% | x
COc1ccc(CC(=O)N/N=C/c2cccn2-c2ccc([N+](=O)[O-])cc2)cc1OC | 45µM* | u | u | 40µM* | u
CCOC(=O)CC1Sc2ccccc2NC1=S (configuration not stated) | -8% | 15% | 45µM* | -33% | -17%
COCCCNC(=O)c1ccc(N2CCCC2)c(NS(=O)(=O)c2ccc(C)cc2)c1 | -36% | 35% | 7.9µM* | u | 16%
SMILES | JMJD2A Tudor inh | HP1b chromo inh | G9a inh | BAZ2B inh | L3MBTL1 block
COc1cc(C2Nc3cccc4cccc(c34)N2)ccc1O | 50µM* | u | 8.9µM* | u | -8%
COC(=O)/C(=C(/F)SCC(C)=O)C(F)(F)F | x | x | 16µM* | -30% | x
O=C(CCCl)Nc1cccc2cccnc12 | 79µM* | 68% | x | x | x
O=C(NCC(c1cccnc1)N1CCc2ccccc2C1)C(=O)Nc1cccc(Cl)c1 (configuration not stated) | -15% | 28% | -32%[59 µM] | -3% | x
O=C(CN1CCOCC1)NNC(=O)c1ccc([N+](=O)[O-])cc1 | 4% | 6%[57 µM] | 50µM* | -19% | x
CN1CCN(CC#CCC(O)(c2ccccc2)c2ccccc2)CC1 | -11% | 15% | 71µM* | -22% | -5%
CC(=O)Nc1cc[n+](CC(=O)c2cccc([N+](=O)[O-])c2)cc1 | 4% | 35% | -42% | -17% | 0%
O=C(O)/C=C/C(=O)Nc1ccccc1SC(F)(F)F | -19% | 27% | 8.9µM* | 1% | u
CC(C)c1ccc(/C=N/Nc2ccc(C(=O)O)cc2)cc1 | -25% | 25% | 10µM* | u | -11%
Cc1n[nH]c(=S)n(NC(=O)/C=C/C(=O)Nn2c(=S)[nH]nc(C)c2=O)c1=O | 13µM* | u | u | 25µM* | u
Cc1ccc(OCC(=O)Nc2nonc2-c2ccc(C)c(C)c2)cc1C | u | 39% | -40%[59 µM] | -9% | x
c1cc2c3c(cccc3c1)NC1(CCC3(CC1)Nc1cccc4cccc(c14)N3)N2 | 50µM* | u | 25%[0.501 µM] | 28µM* | u
Cc1ncn(-c2ccccc2)c1-c1ccccc1 | u | -5% | 21%[2.33 µM] | 50µM* | -14%
C=CCn1c(C(CCCC)CC(C)O)n[nH]c1=S (configuration not stated) | u | 29% | u | 4% | 18%
Cc1cccc(C2N(c3nccs3)C(=O)C3CCCN32)c1 (configuration not stated) | -26%[57.1 µM] | 36% | 7.9µM* | u | -3%
COc1cccc2c1cc1c(=O)n(CC(=O)N3CCN(c4cccc(C(F)(F)F)c4)CC3)nc(C)n12 | -3% | 18% | 0%[59 µM] | -3% | x
CCC(CC)NC(=O)CCCSc1nc2ccccc2[nH]1 | -10% | 73% | 2% | 2% | -7%
CCCOc1ccc(CSc2nnc(CCC)n2N)cc1 | -10% | 11% | -2% | 5% | 1%
O=C(Cn1cnc([N+](=O)[O-])c1)Nc1ccc(F)c(Cl)c1 | -13% | 4% | 50µM* | -13% | x
COCc1cc(=O)n2c(-c3ccccc3OC)n[nH]c2n1 | -18% | 11% | 3.2µM* | -28% | -5%
Cn1cc(S(=O)(=O)N2CCOCC2)cc1C(=O)Nc1cccc(Cl)c1 | -18% | 22% | -30% | u | -1%
Cc1ccc(Cl)cc1N1CCN(C(=O)C2CCCN(Cc3nc(-c4cccc(Cl)c4)oc3C)C2)CC1 (configuration not stated) | u | 3% | u | u | x
CC(C)(C)C(=O)N1CCN(c2ccc(NC(=O)c3ccc([N+](=O)[O-])o3)cc2)CC1 | -17% | 10% | -16%[59 µM] | -8% | x
NC(=O)C1CCN(Cc2nc3cc(C(F)(F)F)ccc3c(=O)[nH]2)CC1 | -10% | 26% | 14µM* | -24% | -1%
CCc1ccccc1NC(=O)c1cn(C)c(=O)c2ccccc12 | -5% | 38% | 10%[59 µM] | 7% | x
